We go through 21 compounds from PubChem BioAssay (NCI).

Each structure is given as a SMILES string. About 79,000 compounds went through this panel and 15% of them were active in at least one assay; those are over-represented in the sample as a whole. Unmarked numbers belong to inactive results. Active and inactive are the calls of the source. Rule as the data show it: active = growth inhibition above about 70%; inactive = the rest.

Assay [1] is described as follows: NCI Yeast Anticancer Drug Screen. Data for the rad50 strain (AID 155).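 Also: 0% = growth of vehicle-only cultures of the same strain.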 To be noted: S. cerevisiae rad50 strain growth inhibition, hits give high values; at 50.0 µM unless noted. In outline:
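Genetically altered yeast (DNA repair pathway); compound treatment; growth inhibition vs vehicle ctrl.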

Assay [2] is described as follows: NCI Yeast Anticancer Drug Screen. Data for the mec2-1 strain (AID 157). The conditions noted are these: S. cerevisiae mec2-1 strain, hits give high values; at 50.0 µM unless noted. In outline: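 Cells of the genetically defined mec2-1 yeast strain are incubated with test compound. Inhibition of growth is calculated against vehicle-treated controls.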
Assay [3] in a line: NCI Yeast Anticancer Drug Screen. Data for the sgs1 mgt1 strain (AID 161).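 Also: 0% = growth of cultures given vehicle only.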 The conditions noted are these: S. cerevisiae sgs1 mgt1 strain, hits give high values; at 50.0 µM unless noted. In outline:
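Read-out: growth inhibition vs vehicle controls. Cells: mutant yeast strain deficient in DNA damage repair.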

Assay [4] is described as follows: NCI Yeast Anticancer Drug Screen. Data for the cln2 rad14 strain (AID 165).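 Also: 0% = growth equal to vehicle treated cultures.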 The conditions noted are these: S. cerevisiae cln2 rad14 strain, hits give high values; at 50.0 µM unless noted. An outline of the steps: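 The screen exposed genetically defined yeast (cln2 rad14) to test compounds and scored growth inhibition relative to vehicle-treated controls.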
A short description of assay [5]: NCI Yeast Anticancer Drug Screen. Data for the bub3 strain (AID 167). To be noted: S. cerevisiae bub3 mutant strain, hits give high values; at 50.0 µM unless noted. In outline: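 Yeast carrying a defined mutation is treated with each compound, and growth is compared with that of vehicle-exposed cells to give inhibition.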
Assay [6] in a line: NCI Yeast Anticancer Drug Screen. Data for the mlh1 rad18 strain (AID 175). The conditions noted are these: S. cerevisiae mlh1 rad18 strain growth inhibition, hits give high values; at 50.0 µM unless noted. In outline: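 Compound-treated yeast growth, normalised to vehicle controls. Strain bears defined DNA repair mutations.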

With `O=C(O)Cc1ccc(C(=O)O)cc1`, the growth inhibition in assay [1] was 21.2%; in assay [2], -1.25%; in assay [3], 5.8%; in assay [4], -13.4%; in assay [5], 13.2%; in assay [6] it was 32.8%.

Regarding `CC(C)=CC(=O)O`, the growth inhibition in assay [1] was 3.2%; in assay [2], -3.3%; in assay [3], -9.3%; in assay [4], 20.3%; in assay [5], 2.1%; in assay [6], 7.9%.

As to `CC1CC(=O)C(CC(=O)O)C1C(C(=O)C(=O)Nc1c(C#N)cccc1[N+](=O)[O-])[N+](=O)[O-]` (stereo unspecified), the growth inhibition in assay [1] was -37.7%; in assay [2], -16.6%; in assay [3], -43%; in assay [4] it was 15.8%; in assay [5], -43.8%; in assay [6], -36.8%.

For the compound `COc1ccc(N=Nc2nc(N)c(C(N)=O)[nH]2)cc1`, the growth inhibition in assay [1] is -8.65%; in assay [2], -7.55%; in assay [3], -4.75%; in assay [4], -28.5%; in assay [5], 5.7%; in assay [6], -16.6%.

As for `CN(c1ccccc1)c1c(Cl)c(=O)oc2c1ccc1nc(-c3ccccc3)sc12`, the growth inhibition was 44.6% in assay [1]; 24.8% in assay [2]; 35.7% in assay [3]; 43.5% in assay [4]; -4.3% in assay [5]; 32.9% in assay [6].

Take `CCN(CC)C(=S)SCC(=O)Nc1nc2c(s1)CCCC2`: the growth inhibition was -9.25% in assay [1]; -1.25% in assay [2]; -34.2% in assay [3]; 3.75% in assay [4]; 11.3% in assay [5]; 6.9% in assay [6].

Turning to `CC(N)(CC(O)(C(F)(F)Cl)C(F)(F)Cl)C(=O)O` (stereo unspecified), the growth inhibition in assay [1] was -48.1%; in assay [2] it was -37.7%; in assay [3], -33.4%; in assay [4], -9.25%; in assay [5], -13.7%; in assay [6], -28.8%.

Turning to `O=C1Cc2c(-c3ccc(Cl)cc3)cc(-c3ccccc3)nc2-c2ccccc2N1`, the growth inhibition in assay [1] was -16.9%; in assay [2], -17.8%; in assay [3] it was -10.9%; in assay [4], 4.95%; in assay [5], -11.2%; in assay [6], -52%.

With `CCCCC1(CC)COC(C)(CC)OC1` (stereo unspecified), the growth inhibition in assay [1] was 29.4%; in assay [2], 15.7%; in assay [3], 5.3%; in assay [4], -26.6%; in assay [5] it was -19.4%; in assay [6], 17.5%.

Regarding `CCOC(=O)c1ccc(N=Cc2ccc(N(CCC#N)CCC#N)cc2)cc1`, the growth inhibition in assay [1] is 9.35%; in assay [2], 1.65%; in assay [3], -7.25%; in assay [4], 3.7%; in assay [5], -1.5%; in assay [6] it was -7.45%.

Regarding `Cc1ccc(NC(=O)CCS)cc1`, the growth inhibition in assay [1] was -1.75%; in assay [2] it was -25.9%; in assay [3], 9.5%; in assay [4] it was 2.1%; in assay [5] it was -13.2%; in assay [6], 15.9%.

For the compound `O=C(NC12CC3CC(CC(C3)C1)C2)C(=O)c1c[nH]c2ccc([N+](=O)[O-])cc12`, the growth inhibition in assay [1] was -17.4%; in assay [2], -25.1%; in assay [3] it was -50.6%; in assay [4] it was -9.85%; in assay [5] it was -15.1%; in assay [6], -31.9%.

In the case of `Nc1nccs1`, the growth inhibition is -0.45% in assay [1]; -0.65% in assay [2]; 4.75% in assay [3]; 9.4% in assay [4]; -3.15% in assay [5]; 25.7% in assay [6].

Turning to `CCN(CC)CCN1CC(=O)N2CCCCN2C(=O)C1`, the growth inhibition in assay [1] was 17.2%; in assay [2] it was 4.5%; in assay [3], 14.9%; in assay [4] it was 13.4%; in assay [5] it was 7.85%; in assay [6], 10.6%.

In the case of `O=C1c2ccccc2CCC1c1ccccc1` (stereo unspecified), the growth inhibition is -1.65% in assay [1]; -0.7% in assay [2]; -5.2% in assay [3]; -1.05% in assay [4]; -10.7% in assay [5]; -23.4% in assay [6].

Turning to `CN(/N=C/c1cccs1)c1ccc(Cl)cc1[N+](=O)[O-]`, the growth inhibition is -29.4% in assay [1]; -8.95% in assay [2]; -13.8% in assay [3]; 0.95% in assay [4]; -7.45% in assay [5]; -1% in assay [6].

Regarding `Nc1ccc(NC(=O)Nc2ccccc2)cc1`, the growth inhibition in assay [1] was 5.65%; in assay [2], -19.2%; in assay [3], -0.7%; in assay [4] it was -32.4%; in assay [5], -22.3%; in assay [6], -15.1%.

As to `COc1ccc2oc3c(OC)c(OC)c(OC)cc3c(=O)c2c1`, the growth inhibition in assay [1] was -11.3%; in assay [2], -21.6%; in assay [3], -4.95%; in assay [4] it was 6%; in assay [5], 12.6%; in assay [6], -15.8%.

On to `Cc1ccc(-c2c3ccccc3cc3ccccc23)c(C)c1`, for which the growth inhibition in assay [1] was 24.9%; in assay [2] it was -11.1%; in assay [3], -1.5%; in assay [4], -2.8%; in assay [5], 5.25%; in assay [6] it was 11.8%.

For `Cc1ccc(S(=O)(=O)OCCN(CCOS(=O)(=O)c2ccc(C)cc2)c2cccc([N+](=O)[O-])c2)cc1`, the growth inhibition was 22.9% in assay [1]; 8.85% in assay [2]; 7.85% in assay [3]; 22.4% in assay [4]; -0.3% in assay [5]; 21.4% in assay [6].

As to `N#C/C(=C\c1ccc(Cl)cc1Cl)C(=O)N/N=C/c1ccc(Cl)cc1Cl`, the growth inhibition in assay [1] was 62.8%; in assay [2] it was 37.8%; in assay [3], 27.8%; in assay [4], 58.2%; in assay [5], 98% (active); in assay [6] it was 23.6%.
